Test results from ChEMBL document CHEMBL2218924, “A broad activity screen in support of a chemogenomic map for kinase signalling research and drug discovery” (Biochem J, 2013).

Tests used:
[1] = target: Mitogen-activated protein kinase 11 (Homo sapiens) (UniProt Q15759); details: at 1 µM
[2] = target: T1, Mitogen-activated protein kinase 13 (Homo sapiens) (UniProt O15264); details: at 1 µM
T1 sequence (whole entry): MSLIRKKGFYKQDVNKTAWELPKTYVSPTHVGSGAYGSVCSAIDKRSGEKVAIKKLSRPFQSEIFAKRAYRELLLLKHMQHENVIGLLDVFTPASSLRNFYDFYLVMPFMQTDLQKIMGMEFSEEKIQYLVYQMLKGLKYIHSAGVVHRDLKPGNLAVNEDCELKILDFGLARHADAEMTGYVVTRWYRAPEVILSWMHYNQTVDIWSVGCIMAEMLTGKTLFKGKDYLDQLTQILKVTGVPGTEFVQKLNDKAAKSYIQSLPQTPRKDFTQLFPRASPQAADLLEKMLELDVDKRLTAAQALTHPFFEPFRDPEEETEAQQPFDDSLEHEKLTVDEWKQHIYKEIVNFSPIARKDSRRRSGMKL

[3] = target: T1, Mitogen-activated protein kinase 13 (Homo sapiens); details: at 10 µM
[4] = target: T2, Serine/threonine-protein kinase Sgk1 (Homo sapiens) (UniProt O00141); details: at 1 µM
T2 sequence (whole entry): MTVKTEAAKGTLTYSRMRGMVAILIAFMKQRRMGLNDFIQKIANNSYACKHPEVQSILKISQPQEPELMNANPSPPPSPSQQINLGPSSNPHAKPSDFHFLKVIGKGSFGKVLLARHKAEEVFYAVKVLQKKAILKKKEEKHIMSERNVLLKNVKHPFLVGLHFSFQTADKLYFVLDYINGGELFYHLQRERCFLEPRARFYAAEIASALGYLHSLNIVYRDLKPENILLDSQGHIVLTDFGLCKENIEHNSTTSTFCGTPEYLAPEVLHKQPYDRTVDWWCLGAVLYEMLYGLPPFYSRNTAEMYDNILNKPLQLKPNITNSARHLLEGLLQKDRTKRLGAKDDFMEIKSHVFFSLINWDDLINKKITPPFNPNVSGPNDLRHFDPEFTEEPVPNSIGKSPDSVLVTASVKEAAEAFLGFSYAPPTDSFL

[5] = target: T2, Serine/threonine-protein kinase Sgk1 (Homo sapiens); details: at 10 µM
[6] = target: T3, Serine/threonine-protein kinase Sgk2 (Homo sapiens) (UniProt Q9HBY8); details: at 1 µM
T3 sequence (whole entry): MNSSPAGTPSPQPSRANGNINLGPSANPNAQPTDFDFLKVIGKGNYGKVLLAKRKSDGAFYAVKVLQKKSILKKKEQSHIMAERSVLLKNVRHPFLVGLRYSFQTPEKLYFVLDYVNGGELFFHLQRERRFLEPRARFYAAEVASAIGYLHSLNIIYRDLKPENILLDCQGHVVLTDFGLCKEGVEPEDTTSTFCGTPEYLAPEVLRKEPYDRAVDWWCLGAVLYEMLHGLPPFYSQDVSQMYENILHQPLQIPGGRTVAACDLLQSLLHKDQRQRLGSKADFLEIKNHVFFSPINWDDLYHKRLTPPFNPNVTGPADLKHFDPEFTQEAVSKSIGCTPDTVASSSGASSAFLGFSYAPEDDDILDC

[7] = target: T3, Serine/threonine-protein kinase Sgk2 (Homo sapiens); details: at 10 µM
[8] = target: Mitogen-activated protein kinase 11 (Homo sapiens) (UniProt Q15759); details: at 10 µM
[9] = target: T4, Serine/threonine-protein kinase Sgk3 (Homo sapiens) (UniProt Q96BR1); details: at 10 µM
T4 sequence (whole entry): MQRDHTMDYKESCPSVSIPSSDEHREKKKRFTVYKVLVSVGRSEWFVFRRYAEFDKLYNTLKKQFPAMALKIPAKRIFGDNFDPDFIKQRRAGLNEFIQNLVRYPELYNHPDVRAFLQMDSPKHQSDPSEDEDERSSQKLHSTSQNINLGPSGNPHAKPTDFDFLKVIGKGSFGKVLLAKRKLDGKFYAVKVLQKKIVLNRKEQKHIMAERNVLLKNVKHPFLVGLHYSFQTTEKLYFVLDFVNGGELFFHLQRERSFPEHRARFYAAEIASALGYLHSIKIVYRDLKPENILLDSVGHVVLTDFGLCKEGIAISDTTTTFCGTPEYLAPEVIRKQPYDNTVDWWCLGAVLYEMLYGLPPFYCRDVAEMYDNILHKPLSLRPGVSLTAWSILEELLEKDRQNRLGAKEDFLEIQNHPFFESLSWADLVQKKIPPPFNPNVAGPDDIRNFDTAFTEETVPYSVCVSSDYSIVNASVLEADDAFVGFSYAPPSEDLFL

[10] = target: Serine/threonine-protein kinase SIK1 (Homo sapiens) (UniProt P57059); details: at 1 µM
Serine/threonine-protein kinase SIK1 (Homo sapiens), sequence (P57059 whole entry): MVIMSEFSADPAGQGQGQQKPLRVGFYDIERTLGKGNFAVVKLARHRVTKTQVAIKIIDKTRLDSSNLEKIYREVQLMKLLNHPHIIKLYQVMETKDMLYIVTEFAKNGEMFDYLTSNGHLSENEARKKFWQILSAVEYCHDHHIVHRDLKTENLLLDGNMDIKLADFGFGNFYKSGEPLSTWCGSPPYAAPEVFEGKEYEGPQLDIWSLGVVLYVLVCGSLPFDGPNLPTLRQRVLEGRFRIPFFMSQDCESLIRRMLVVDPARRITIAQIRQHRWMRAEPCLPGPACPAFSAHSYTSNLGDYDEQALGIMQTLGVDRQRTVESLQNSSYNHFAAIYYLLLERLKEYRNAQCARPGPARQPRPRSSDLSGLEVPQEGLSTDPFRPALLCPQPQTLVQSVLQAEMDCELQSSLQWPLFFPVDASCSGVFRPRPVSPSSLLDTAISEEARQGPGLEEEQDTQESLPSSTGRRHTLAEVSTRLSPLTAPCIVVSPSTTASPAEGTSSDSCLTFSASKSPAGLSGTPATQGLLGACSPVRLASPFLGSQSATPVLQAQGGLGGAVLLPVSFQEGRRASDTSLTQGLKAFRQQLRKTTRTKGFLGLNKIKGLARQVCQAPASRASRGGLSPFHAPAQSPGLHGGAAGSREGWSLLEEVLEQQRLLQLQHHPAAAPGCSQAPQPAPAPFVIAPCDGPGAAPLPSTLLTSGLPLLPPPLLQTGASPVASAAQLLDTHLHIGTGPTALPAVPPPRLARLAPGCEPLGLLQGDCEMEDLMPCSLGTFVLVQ

Mitogen-activated protein kinase 11 (Homo sapiens), sequence (Q15759 whole entry): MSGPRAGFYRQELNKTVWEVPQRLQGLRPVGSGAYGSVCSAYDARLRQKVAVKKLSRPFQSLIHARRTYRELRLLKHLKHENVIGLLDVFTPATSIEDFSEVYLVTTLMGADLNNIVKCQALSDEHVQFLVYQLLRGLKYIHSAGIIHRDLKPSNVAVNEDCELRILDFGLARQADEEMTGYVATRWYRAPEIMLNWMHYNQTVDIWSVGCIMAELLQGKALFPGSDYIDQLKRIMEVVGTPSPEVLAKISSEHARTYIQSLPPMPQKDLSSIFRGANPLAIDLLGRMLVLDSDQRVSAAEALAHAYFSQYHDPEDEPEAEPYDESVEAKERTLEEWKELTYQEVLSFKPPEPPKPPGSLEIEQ

| SMILES | residual activity [1] | residual activity [2] | residual activity [3] | residual activity [4] | residual activity [5] | residual activity [6] | residual activity [7] | residual activity [8] | residual activity [9] | residual activity [10] |
| --- | --- | --- | --- | --- | --- | --- | --- | --- | --- | --- |
| CN(C)S(=O)(=O)c1ccc2c(c1)/C(=C/c1cc3c([nH]1)CCCC3)C(=O)N2 | 94% | 97% | 96% | 82% | 96% | 115% | 95% | – | – | – |
| NC(=O)Nc1sc(-c2ccc(F)cc2)cc1C(N)=O | 89% | 90% | 73% | – | – | – | – | 68% | 85% | 28% |
| CN([C@@H](Cc1ccc(OS(=O)(=O)c2cccc3cnccc23)cc1)C(=O)N1CCN(c2ccccc2)CC1)S(=O)(=O)c1cccc2cnccc12 | 113% | 81% | – | 123% | – | – | – | – | 83% | – |
| COc1cc2nccc(Oc3ccc(NC(=O)Nc4cc(C)on4)c(Cl)c3)c2cc1OC | 19% | – | 97% | – | – | 103% | 79% | – | – | – |
| O=C(NC(NC(=S)Nc1ccc(F)c([N+](=O)[O-])c1)C(Cl)(Cl)Cl)C(c1ccccc1)c1ccccc1 (configuration not stated) | 98% | 95% | 104% | – | 83% | – | – | 97% | 77% | 136% |
| O=C(CCCc1ccc(-c2ccccc2F)cc1)Nc1ccc(O)cc1 | 105% | 105% | 96% | 83% | 179% | 131% | 135% | 95% | – | – |
| COc1cc2c(cc1OC)-c1n[nH]c(Nc3cccc(F)c3)c1C2 | 60% | 102% | 74% | 70% | – | 109% | 98% | 25% | – | 4% |
| O=C1NC(=O)c2c1c1c3ccccc3[nH]c1n1cncc21 | 90% | 93% | 88% | 66% | 47% | 52% | 38% | 87% | 67% | 83% |
| NC(=O)c1ccc(-c2nc(-c3ccc4c(c3)OCCO4)c(-c3ccccn3)[nH]2)cc1 | 93% | – | – | 98% | 90% | 97% | 89% | 88% | – | – |
| Fc1ccc(-c2nc3n(c2-c2ccncc2)CCS3)cc1 | 80% | – | – | – | – | – | – | 23% | – | 139% |
| CSc1nc(-c2ccc(F)cc2)c(-c2ccnc(NC(C)c3ccccc3)c2)[nH]1 (configuration not stated) | 10% | – | – | – | – | – | 91% | -2% | – | 144% |
| CCCC(=O)Oc1ccc2[nH]c(C(=O)c3cc4ccccc4[nH]3)cc2c1 | 104% | 104% | 86% | 101% | 95% | 99% | 96% | – | 85% | 83% |
| COc1cc2nccc(Oc3ccc(NC(=S)NC(=O)c4ccccc4C)cc3)c2cc1OC | 83% | 101% | 87% | – | – | 99% | – | 87% | 79% | 32% |
| O=c1cc(N2CCOCC2)oc2c1ccc1ccccc12 | 93% | 100% | 95% | 105% | 97% | 92% | 86% | 101% | 97% | 95% |
| O=C(O)/C=C/c1cc(Br)c(Br)c(Br)c1Br | 107% | 103% | 93% | 100% | 49% | 83% | 41% | 126% | 84% | – |
| COc1ccc(-c2cnc3c(-c4ccsc4)cnn3c2)cc1 | 94% | – | – | 99% | 94% | 97% | 83% | 95% | – | 87% |
| O=C1Cc2c([nH]c3ccc(Br)cc23)-c2ccccc2N1 | 98% | 98% | 68% | 95% | 81% | 99% | 74% | 89% | 83% | 91% |
| CCCCc1c(-c2ccc(OC)cc2)[nH]c2nccnc12 | 106% | – | – | 106% | 117% | 90% | 81% | – | 88% | 86% |
| O=C(c1ccccc1)c1ccc(N2CCOCC2)cc1O | 96% | – | – | 79% | 95% | 134% | 68% | 91% | 88% | 97% |
| O=c1cc(N2CCNCC2)oc2c(-c3ccccc3)cccc12 | 95% | – | 83% | 80% | 98% | – | 79% | 105% | 90% | 82% |
| O=C1Cc2c([nH]c3ccc([N+](=O)[O-])cc23)-c2ccccc2N1 | 100% | – | – | – | – | 65% | 68% | 103% | – | 100% |
| CC(C)(C)c1nc2c3ccc(F)cc3c3c(=O)[nH]ccc3c2[nH]1 | 62% | – | – | 63% | 68% | 63% | 55% | 69% | – | 31% |
| CCOC(=O)c1c(C)[nH]c(/C=C2\C(=O)Nc3ccccc32)c1C | 98% | – | – | – | – | 82% | 76% | 77% | – | – |
| Cn1sc(=O)n(Cc2ccccc2)c1=O | 89% | 100% | 98% | 91% | 96% | 91% | – | 89% | 86% | – |
| CC(C)(C)n1nc(Cc2cccc3ccccc23)c2c(N)ncnc21 | 64% | 101% | 95% | 100% | 127% | 101% | 78% | 22% | 105% | 72% |
| Nc1ncnc2c1cnn2-c1ccccc1 | 97% | – | – | 90% | 98% | – | 68% | 85% | 93% | – |
